Bioassay records deposited in PubChem BioAssay by Johns Hopkins Ion Channel Center.
Most compounds without a hit are left out; they make up all but 2.4% or so of the library.
ANO1 activ = activates or potentiates the mouse TMEM16A chloride channel; Q8BHY3; HEK293 TMEM16A/YFP-H148Q/I152L, iodide quench fluorescence; hits give low values; B-score at 10 µM; 340,000 compounds, 0.3% hits; AID 623877;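 active means fluorescence-ratio B-score plate-corrected deviation score at least 3 library SD below zero, with starting fluorescence score within 5 deviations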;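 further: channel opened by trigger with iodide after compound preincubation; score built on the fluorescence ratio of max minus min over baseline; more negative score means more quench and so TMEM16A activation or potentiation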
ANO1 block = inhibitors of mouse TMEM16A calcium-activated chloride channel | HEK293 TMEM16A/YFP iodide influx fluorescence, ionomycin | Q8BHY3 | normalized B-score (activity score, 25-100; higher = stronger inhibition) at 10 µM | 310,000 compounds, 1.2% hits;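 active means ratio plate-corrected score three or more library SD toward inhibition, starting fluorescence score within five deviations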;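 further: score derived from kinetic fluorescence span divided by baseline fluorescence per well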
CHT block = human CHT choline transport inhibition. B-score at 10 µM. AID 488975. CHT-expressing cells, membrane potential dye, choline response; hits give low values. 310,000 compounds, 0.86% hits. Q9GZV3;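 active means B-score over 3 SD under the library average, and starting fluorescence ratio not unusually high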;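 further: choline stimulus applied at its EC90 after an EC20 pre-addition; B-score computed on integrated fluorescence ratio after choline addition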
CHT allo act = allosteric activators of human choline transporter CHT; Q9GZV3; CHT-expressing cells, membrane potential dye, choline EC20; hits give high values; LV-AA mutant CHT in HEK293 cells; B-score at 10 µM; 310,000 compounds, 0.49% hits; AID 488977;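 active means initial fluorescence not abnormally high and integrated response B-score, plate-corrected, over 3 SD above library mean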
CHT block conf = human CHT inhibition, confirmatory screen; shares compounds with CHT block; CHT-expressing cells, choline membrane potential dye; LV-to-AA substituted CHT, HEK293 cells; CHT activity remaining % of control (hits give low values), % at 10 µM; 2,400 compounds, 70% hits; AID 493221;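 active means choline transporter activity left, mean of duplicates at 10 µM, below buffer-only control mean minus 3 SD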;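 further: depolarization triggered by choline at its EC90 following an EC20 pre-addition; 0% = hemicholinium-3 full block and 100% = buffer-only control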
HEK293 CHT ctr = CHT inhibitor counter-screen hit in parental HEK293 cells; shares compounds with CHT block; membrane potential dye, choline response; active = decrease or increase beyond buffer ±3SD; membrane potential ratio readout (active if shifted either direction beyond buffer ±3SD; no single direction) at 10 µM; 2,400 compounds, 4% hits;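 further: parental cells lack the transporter so any hit is non-specific; ratio is peak minus trough fluorescence over baseline after EC90 choline challenge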
CHT act confirm = human CHT activation, confirmatory screen. 2,500 compounds, 91% hits. CHT-expressing cells, membrane potential dye fluorescence (FDSS); % of choline EC20–EC90 response window; HEK293 expressing CHT LV-AA mutant; choline added at its EC20. activation, % at 10 µM. shares compounds with CHT allo act;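 active means primary screen active, with duplicate mean activation above negative control mean plus 3 SD, cut at about 11% in these data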
HEK293 MP dye = counter-screen for CHT activators: effect in parental HEK293 cells | shares compounds with CHT allo act | membrane potential dye fluorescence (FDSS); measured after EC20 choline addition | ratio readout change at 10 µM, hits read low | 2,500 compounds, 62% hits;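 active means duplicate-averaged ratio beyond 3 SD from buffer wells, up or down, though filed actives are nearly all decreases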
TMEM16A reconf = TMEM16A (mouse) chloride channel inhibition, re-confirmation; shares compounds with ANO1 block; HEK293 TMEM16A/YFP-H148Q, iodide quench fluorescence; ionomycin added to raise cell calcium; inhibition, % at 10 µM; 2,300 compounds, 39% hits; AID 652189;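 active means mean duplicate percent inhibition, scaled so buffer wells are 0 and the reference blocker 100, over three buffer SD above buffer mean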
TMEM16A Ca cntr = counter-screen for TMEM16A inhibitors: effect on calcium mobilization. shares compounds with ANO1 block. TMEM16A/YFP HEK293, Fluo4 calcium mobilization. calcium response (% of ionomycin), % at 10 µM. 2,300 compounds, 2% hits. AID 652231;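 active means duplicate-averaged calcium signal over 20% of the ionomycin maximum, relative to buffer baseline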;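 further: each well's signal is peak minus trough fluorescence divided by its pre-addition baseline; 0% = buffer wells and 100% = ionomycin wells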
YFP-HEK293 quench = counter-screen for TMEM16A inhibitors: effect in parental YFP-HEK293 cells; shares compounds with ANO1 block; iodide YFP quench, ionomycin; YFP ratio F(max-min)/F0 at 10 µM; 2,300 tested, under 10 active; AID 652233;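 active means yellow fluorescent protein signal ratio exceeding the buffer control mean by over 5 SD of those controls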;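 further: ratio is mean of duplicate wells from kinetic YFP trace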
ClC-1 inh = selectivity of TMEM16A inhibitors: inhibition of rat ClC-1 chloride channel; shares compounds with ANO1 block; CHO ClC-1-YFP, iodide influx fluorescence quench; iodide control reads 0, buffer control 100; ratio percent, % at 10 µM; 2,300 tested, under 10 active; AID 652236;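 active means duplicate-mean ratio percent above the mean of iodide-only control wells, which defines zero, plus 5 of their SD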;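 further: higher percent means stronger block of ClC-1 iodide influx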
Target sequence (P35524 whole entry, looked up): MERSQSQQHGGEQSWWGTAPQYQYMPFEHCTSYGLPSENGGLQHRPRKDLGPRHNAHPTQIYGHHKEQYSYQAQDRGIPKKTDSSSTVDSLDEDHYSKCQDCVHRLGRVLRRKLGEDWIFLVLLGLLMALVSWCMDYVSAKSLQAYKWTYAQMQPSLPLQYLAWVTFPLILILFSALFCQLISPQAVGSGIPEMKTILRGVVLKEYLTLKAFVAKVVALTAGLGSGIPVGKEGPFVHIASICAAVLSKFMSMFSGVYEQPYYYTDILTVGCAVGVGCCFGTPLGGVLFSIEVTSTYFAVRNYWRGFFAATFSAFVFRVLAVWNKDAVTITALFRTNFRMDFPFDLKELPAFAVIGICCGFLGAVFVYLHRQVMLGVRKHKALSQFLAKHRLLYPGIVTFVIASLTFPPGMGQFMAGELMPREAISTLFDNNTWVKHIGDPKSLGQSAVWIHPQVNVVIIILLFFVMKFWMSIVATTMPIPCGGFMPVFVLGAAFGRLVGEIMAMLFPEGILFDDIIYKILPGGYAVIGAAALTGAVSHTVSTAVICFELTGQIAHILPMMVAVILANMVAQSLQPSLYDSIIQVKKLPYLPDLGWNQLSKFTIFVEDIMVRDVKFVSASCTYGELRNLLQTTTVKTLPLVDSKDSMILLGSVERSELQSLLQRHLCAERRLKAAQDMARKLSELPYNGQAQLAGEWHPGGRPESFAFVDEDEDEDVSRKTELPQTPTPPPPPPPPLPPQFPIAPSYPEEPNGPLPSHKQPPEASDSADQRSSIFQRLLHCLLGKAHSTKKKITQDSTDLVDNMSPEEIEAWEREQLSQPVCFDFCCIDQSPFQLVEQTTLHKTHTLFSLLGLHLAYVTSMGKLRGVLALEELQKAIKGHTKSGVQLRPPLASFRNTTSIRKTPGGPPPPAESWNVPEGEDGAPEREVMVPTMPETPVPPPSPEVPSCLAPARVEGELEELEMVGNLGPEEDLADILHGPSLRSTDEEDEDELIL
* marks the source's active call; other numbers are inactive results; i = inactive; · = not tested or not shown.

SMILES	ANO1 activ	ANO1 block	CHT block	CHT allo act	CHT block conf	HEK293 CHT ctr	TMEM16A reconf	TMEM16A Ca cntr	YFP-HEK293 quench	ClC-1 inh	others
COC(=O)c1scc(C#N)c1N/N=C(\C#N)S(=O)(=O)c1ccc(Cl)cc1	i	25*	i	i	·	·	i	i	-1	-24
COc1cccc(N2CCN(C(=O)c3ccc(CS(=O)c4ccc(Cl)cc4)o3)CC2)c1 (stereo unspecified)	i	i	i	i	·	·	·	·	·	·	CHT act confirm=21*;HEK293 MP dye=i
Cc1ccc(Oc2ccccc2NC(=O)CSCC(=O)Nc2cc(C)on2)cc1	i	i	i	i	·	·	22%*	i	-1	-11	CHT act confirm=0;HEK293 MP dye=i
Cc1cc(O)ccc1C1(c2ccc(O)cc2C)OC(=O)c2ccccc21	i	25*	-12*	i	63%*	i	43%*	i	-0.94	-4
CSc1ccc(C2NC(=O)c3c(sc4c3CCN(C)C4)N2)cc1 (stereo unspecified)	i	i	i	i	·	·	i	i	-0.53	-6
O=C(NC1CC1)C1CCN(C2CCN(C(=O)/C=C/c3cccc(F)c3F)CC2)CC1	i	i	i	i	·	·	·	·	·	·
Cc1nc2c(C)cccc2c2c1COC2	i	i	i	i	·	·	·	·	·	·	CHT act confirm=55*;HEK293 MP dye=-59*
O=C(COc1ccc2c(c1)oc(=O)c1ccccc12)NCC1CCC(C(=O)O)CC1 (stereo unspecified)	i	i	i	6.3*	·	·	·	·	·	·	CHT act confirm=32*;HEK293 MP dye=-20*
O=C(NNC1=C(C(=O)C(F)(F)F)CCC1)c1ccc(Cl)cc1	i	25*	-5.1*	i	40%*	i	24%*	i	-0.88	-12
Cc1ccc(CNC(=O)c2ccccc2NS(=O)(=O)c2ccc(Cl)nc2)cc1	i	100*	-5.7*	i	54%*	i	18%*	i	-1.1	-26
COc1ccccc1OCC(O)Cn1c(=N)n(CCN2CCCCC2)c2ccccc21 (stereo unspecified)	i	i	i	i	·	·	·	·	·	·
CCN(CC)CCn1c(=N)n(CC(=O)c2ccc(Br)s2)c2ccccc21	i	i	i	6.4*	·	·	·	·	·	·	CHT act confirm=21*;HEK293 MP dye=i
CCN(CC)S(=O)(=O)c1cc(NS(=O)(=O)c2cccs2)ccc1C	i	·	·	·	·	·	·	·	·	·
Nc1oc2ccccc2c1C(=O)Cc1ccccc1O[C@@H]1O[C@H](CO)[C@@H](O)[C@H](O)[C@H]1O	i	i	i	i	·	·	·	·	·	·
CC1=C(c2ccccc2)SC2=NCCN21	i	i	i	i	·	·	·	·	·	·	CHT act confirm=55*;HEK293 MP dye=-56*
CCCCC1C(C#N)=C(C)NC2=C1C(=O)CC(C)(C)C2 (stereo unspecified)	i	i	i	i	·	·	·	·	·	·
CCc1ccc(NC(=O)c2cnc(N3CCN(c4ccccn4)CC3)c3ccccc23)cc1	i	i	i	i	·	·	i	i	-1.2	0
CC(C)(C)c1csc(NC(=O)c2ccccc2O)n1	i	25*	-6.8*	i	i	i	23%*	i	-0.95	-2
Cc1c(NC(=S)NC(=O)c2sc3ccccc3c2Cl)cccc1C(=O)O	i	i	i	i	·	·	·	·	·	·
COc1ccc(OC)c(CC(=O)N2CCc3cc(OC)c(OC)cc3C2)c1	i	i	i	i	·	·	·	·	·	·
COc1ccccc1NS(=O)(=O)c1cc(N/C(=N\S(=O)(=O)c2ccccc2)c2ccc(F)cc2)ccc1Cl	i	i	i	i	·	·	·	·	·	·
O=C(COc1ccccc1)N1CCN(C(=O)COc2ccccc2)CC1	i	i	i	i	·	·	·	·	·	·
Cc1nc(-c2cccc(S(=O)(=O)N3CCCC(C)C3)c2)cs1 (stereo unspecified)	i	i	i	i	·	·	·	·	·	·
CC[n+]1c(C)n(-c2ccccc2)c2ccc(C(=O)OC)cc21	i	i	i	7.5*	·	·	·	·	·	·	CHT act confirm=32*;HEK293 MP dye=-29*
O=S(=O)(Nc1nc2ccccc2s1)c1ccc(Br)s1	i	100*	-7.1*	i	69%*	i	24%*	i	-0.9	-4
SMILES	ANO1 activ	ANO1 block	CHT block	CHT allo act	CHT block conf	HEK293 CHT ctr	TMEM16A reconf	TMEM16A Ca cntr	YFP-HEK293 quench	ClC-1 inh	others
CC1(C)CC(N2CCCC2)=CC(=[N+]2CCCCCC2)C1	i	i	i	8.6*	·	·	·	·	·	·	CHT act confirm=54*;HEK293 MP dye=i
O=C(NC1CCC1)C1CCC(=O)N(Cc2ccccc2F)C1 (stereo unspecified)	i	i	i	i	·	·	·	·	·	·
O=S(=O)(NCCNc1ncc(C(F)(F)F)cc1Cl)C(F)(F)F	i	100*	-9.6*	i	42%*	i	35%*	i	-1.1	-13
CCOC(=O)c1c(C)n(C)c2ccc(OC)c(NC(=O)CCN3CCC(Cc4ccccc4)CC3)c12	i	i	i	i	·	·	·	·	·	·	CHT act confirm=7;HEK293 MP dye=i
CC1CCCCN1S(=O)(=O)c1ccc(C(=O)Nc2nnc(-c3ccccc3Cl)o2)cc1 (stereo unspecified)	i	i	i	i	·	·	·	·	·	·
CCN(CC(=O)Nc1c(F)cccc1F)C(=O)CCC(=O)c1ccc(C)cc1	i	i	i	i	·	·	·	·	·	·
COc1ccc(-c2cc(C(F)(F)F)c3c(=O)n(-c4ccccc4)[nH]c3n2)cc1	i	100*	-6*	i	66%*	2.3*	23%*	i	-1.2	-4
C=CCn1c(NC(=O)c2ccccc2Cl)c(C#N)c2nc3ccccc3nc21	i	100*	-5.8*	i	i	i	54%*	i	-0.88	-26
Cc1ccccc1C(=O)NNC(=S)NC(=O)COc1ccccc1	i	25*	-8*	i	33%*	i	34%*	80%*	-1	0
CCOC(=O)C1CCCN(c2c(N3CCOCC3)c(=O)c2=O)C1 (stereo unspecified)	i	i	i	i	·	·	·	·	·	·
